High-throughput results (PubChem)
Hits are enriched below; roughly 4.6% of the tested compounds scored in any of these assays.
TRHR agonist = TRH receptor (human) agonism | TRHR cells, calcium flux fluo-8, FDSS agonist mode | 360,000 tested, 0.18% active | activation, % at 2 µM | P34981 | AID 493084
Target sequence (P34981 whole entry, looked up): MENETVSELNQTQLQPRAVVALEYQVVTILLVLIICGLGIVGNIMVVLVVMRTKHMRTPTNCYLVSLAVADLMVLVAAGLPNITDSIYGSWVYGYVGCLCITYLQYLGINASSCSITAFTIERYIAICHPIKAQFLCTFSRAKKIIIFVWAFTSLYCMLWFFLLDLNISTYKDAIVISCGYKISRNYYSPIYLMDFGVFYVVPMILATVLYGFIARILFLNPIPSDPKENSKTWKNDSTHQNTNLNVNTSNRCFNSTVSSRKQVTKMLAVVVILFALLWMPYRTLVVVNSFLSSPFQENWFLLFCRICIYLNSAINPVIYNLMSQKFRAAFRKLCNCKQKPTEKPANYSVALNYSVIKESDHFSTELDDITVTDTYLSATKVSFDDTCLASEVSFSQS
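TRHR-expressing cells loaded with fluo-8 calcium dye; 23 nL library compound pin-transferred, kinetic FDSS fluorescence (Ex 480/Em 530) recorded about 180 s for agonist-induced calcium release, before a 10 nM TRH EC20 addition for potentiator mode.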
TRHR enhancer = allosterically enhances the human TRH receptor | TRHR cells, fluo-8 calcium fluorescence, EC20 TRH enhancement | enhancement, % at 2 µM | 360,000 tested, 0.66% active | AID 493056; in the data active = enhancement above about 30%
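TRHR-expressing cells loaded with fluo-8 calcium dye were read kinetically (ex 480/em 530) during compound addition, then stimulated with an EC20 of TRH (10 nM final). Enhancement of the Gq-mediated intracellular calcium response was scored.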
D1 PAM = human D1 dopamine receptor positive modulation | P21728 | potentiation, % at 10 µM | 360,000 tested, 0.036% active | HEK293 TREx D1 cells, calcium flux, dopamine EC20 potentiation | AID 504651; in the data active = potentiation above about 30%
D1 antag = blocks dopamine activation of the human D1 receptor; AID 504652; HEK293 TREx D1 cells, calcium flux, dopamine EC80; stronger effect = lower value; activity change, negative = inhibition, % at 10 µM; 360,000 tested, 3.2% active; P21728; in the data active = activity change below about -30%
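HEK293 T-REx cells expressing inducible, force-coupled D1 receptor; no-wash Ca dye, 30–90 min RT. Cmpd → 180 s read at 1 Hz → EC80 DA → 180 s read.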
D1 ag = activates the human D1 dopamine receptor. HEK293 T-REx D1 cells, calcium flux, agonist mode. P21728. 360,000 tested, 1% active. activation, % at 2 µM
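Agonism was scored from calcium flux recorded over 180 s (1 read/s) after pintool compound addition, following a 10-cycle baseline. Cells were inducible force-coupled HEK293 TREx D1, plated overnight at 30 C and loaded with no-wash calcium dye.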
Hits are given with their value; - = inactive; . = no result given. Rule as the data show it, unless noted: active = activation above about 30%; inactive = the rest.

SMILES	TRHR agonist	TRHR enhancer	D1 PAM	D1 antag	D1 ag
CCOC(=O)Nc1ccc2c(c1)N(C(=O)N1CCN(C)CC1)c1ccccc1S2	-	-	-	-64	-
COc1ccccc1N(CC(=O)NCc1ccco1)S(=O)(=O)c1ccc(C)cc1	-	-	-	-	-
CCN(C(=O)c1sc2nc3n(c(=O)c2c1C)CCCC3)c1ccccc1F	-	-	-	-37	35
Cn1cc(Br)c(C(=O)N/N=C/c2cccc(OC3CSC3)c2)n1	-	-	-	-30.2	-
Cc1cccc(C(=O)Nc2ccc(C(=O)OCc3cc(=O)n4c5c(sc4n3)CCCC5)cc2)c1	-	-	-	-	-
COc1ccc(C(=O)O)cc1NC(=S)NC(=O)CSc1ccc(Cl)cc1	-	-	-	-74.5	-
CCOC(=O)c1ccc(NC(C)=O)c([N+](=O)[O-])c1	-	-	-	-	-
N#CC1=C(N)NC(SCc2ccccc2)=C(C#N)C12CCCCC2	-	-	-	-36	-
CCOC(=O)c1cccc(NC(=O)c2cc3ccccc3o2)c1	-	-	-	-42	-
O=C(Nc1c(C(=O)N2CCN(c3ccccc3F)CC2)oc2ccccc12)c1cccc(F)c1	-	-	-	-	-
CN(C(=O)c1ccccc1C(=O)OCC(=O)NCc1ccccc1)C1CCCCC1	-	-	-	-35	-
O=C(OCCN1C(=O)c2ccccc2C1=O)c1cc(S(=O)(=O)N2CCOCC2)ccc1Cl	-	-	-	-	-
COc1ccc(C2c3cccn3CCN2S(=O)(=O)c2ccccc2[N+](=O)[O-])cc1OC (stereo not given)	-	-	-	.	-
CCOc1ccccc1NC(=O)COC(=O)CNS(=O)(=O)c1ccc(C)cc1	-	-	-	-	-
CCOC(=O)c1ccc(Oc2nc(NC)nc(SC)n2)cc1	-	-	-	-34	-
O=C(COc1ccccc1F)N1CCc2ccccc2C1	-	-	-	-58	-
O=C(Nc1ccc2nc3n(c(=O)c2c1)CCCCC3)c1cc([N+](=O)[O-])ccc1F	-	-	-	-	-
COc1ccc(-c2cc(C(=O)N3CCOCC3)no2)cc1OC	-	-	-	-32.4	-
c1cc2c3c(cccc3c1)NC1(CCCCCC1)N2	-	-	-	-	-
CCOC(=O)Cn1c(=O)n(C2CCCCC2)c2nc(-c3c(F)cccc3Cl)nc(C(N)=O)c21	-	-	-	-	-
C=C(C)C1CC=C(C)/C(=N/NC(=O)c2ccccc2[N+](=O)[O-])C1 (stereo not given)	-	36.3	-	-	-
COc1ccc(NC(=O)C2CCN(C(=O)N3CCOc4ccccc43)CC2)cc1	-	-	-	-	-
N#Cc1nc(Nc2ccc(Br)cc2)nc(NC2CCCC2)n1	-	-	-	-	-
Cc1ccsc1CN(Cc1ccco1)c1cnc(S(C)(=O)=O)nc1C(=O)Nc1ccc(Cl)cc1	-	-	-	-	-
Cc1ccccc1NC(=O)c1ccccc1NC(=O)c1cccs1	-	-	-	-	-
SMILES	TRHR agonist	TRHR enhancer	D1 PAM	D1 antag	D1 ag
Cc1ccc(S(=O)(=O)NCCSc2nnnn2-c2cc(C)ccc2C)cc1	-	-	-	-40	-
CCCOc1cccc(C(=O)N(Cc2ccc(C)o2)C2CCS(=O)(=O)C2)c1 (stereo not given)	-	-	-	-	-
COc1ccc(Cl)cc1-n1c(/C=C/c2cccc3ccccc23)nc2ccccc2c1=O	-	-	-	-35	-
COc1ccc(C[C@H]2CN3C(=NC[C@@H]3C(C)C)N2C[C@H](C)NC(=O)c2ccc(C)c(Br)c2)cc1	-	-	-	-	-
Fc1ccc(-c2nc3cnccn3c2NC2CCCC2)cc1	-	-	-	-36.3	-
COc1ccc(S(=O)(=O)N(CC(=O)NCc2ccc(C)cc2)c2ccc(Cl)cc2)cc1	-	-	-	-	-
CCSc1nnc(-c2sc3nnc(-c4ccccc4)c(-c4ccccc4)c3c2N)o1	64.2	-	-	-	108.6
COc1ccc(C2C(C#N)=C(N)Oc3cc(C)n(Cc4ccncc4)c(=O)c32)cc1 (stereo not given)	-	-	-	-35	-
COc1ccc(NS(=O)(=O)c2ccc3c(c2)NC(=O)CCS3)c(OC)c1	-	-	-	-	-
CCOC(=O)c1c(-c2cccs2)csc1NC(C)=O	-	-	-	-	-
Cc1ccc(-c2[nH]c3cc(C(N)=O)ccc3c(=O)c2O)cc1	-	-	-	-36	-
